Laboratory results taken from PubChem BioAssay (NCATS).
Records with an inconclusive call do not appear. Active and inactive are the calls of the source. Unless noted, calls come from the whole dose curve; as a rule, active = well fitted curve in the direction sought with a large enough effect; inconclusive = small, poorly fitted or top-dose-only effect, or another doubt; inactive = no such curve, though single readings can be large; an effect the other way counts as inactive or inconclusive.

Assays:
[1] = Cell Viability - BJ (AID 421; calls by dose curve;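 note: potency is the fitted concentration of half-maximal effect; cells exposed to compound for 40 hours at 37 °C before readout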); conditions: BJ fibroblast viability, qHTS
Method in brief: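 Luminescent ATP signal (CellTiter-Glo, 20 min at room temperature) served as the read-out of viable BJ cells after 40 hours of compound treatment. Responses were scaled between DMSO and 100 uM tamoxifen, and AC50 values were obtained by Hill modeling.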

[2] = Cell Viability - Hek293 (AID 427;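 active = compounds whose dose-response curve shows a full or clear partial loss of cell viability, called from curve shape rather than a numeric limit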;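 note: potency is the fitted concentration of half-maximal effect; cells exposed to compound for 40 hours at 37 °C before reading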); conditions: qHTS
Method in brief: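 Luminescent ATP read-out (CellTiter-Glo, 20 min RT) after 40 hr compound exposure at 37 °C in complete medium. Signal normalized to DMSO (basal) and 100 uM tamoxifen (100% inhibition); concentration-response fitted with the standard Hill equation to give AC50.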

[3] = Cell Viability - HepG2 (AID 433; calls by dose curve;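 note: potency is the fitted concentration of half-maximal effect; potency for ATP loss meaning cytotoxicity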); conditions: qHTS
Method in brief: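 ATP luminescence (CellTiter-Glo) after 40 h compound exposure, 37 °C, HepG2, 1500 cells/well, complete medium. Normalized: DMSO = basal, 100 uM tamoxifen = 100% inhibition. AC50 via standard Hill equation.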

[4] = Cell Viability - MRC5 (AID 434; calls by dose curve;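 note: potency is the fitted concentration of half-maximal effect; potency reflects cytotoxicity seen as loss of intracellular ATP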); conditions: MRC5 lung fibroblast viability, qHTS
Method in brief: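 MRC5 normal human lung fibroblasts, 1500 cells/well, exposed to compound for 40 hr at 37 C. Cellular ATP was read by CellTiter-Glo luminescence; data normalized to DMSO and 100 uM tamoxifen, with AC50 from Hill fits.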

[5] = Cell Viability - SK-N-SH (AID 435; calls by dose curve; note: potency is the fitted concentration of half-maximal effect); conditions: SK-N-SH neuroblastoma cell viability qHTS
Method in brief: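 CellTiter-Glo ATP luminescence, 20 min RT read; cells pre-plated 5 hr, compound 40 hr at 37 °C, 1500 cells/well, complete medium. Normalized DMSO = 0, 100 uM tamoxifen = 100% inhibition; Hill-fit AC50.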

[6] = molecular target: Mitogen-activated protein kinase 10 (Mus musculus) (UniProt Q61831); assay: JNK3 AlphaScreen Assay (AID 530; active = well fitted curve in either direction with a large enough effect, not every such curve was filed as active;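 note: kinase came from lysate of stimulated human HepG2 cells; signal reports phosphorylation of biotinylated GST-cJun 1-79 at Ser73 with 10 µM ATP; % is set by controls: 0 for no effect and ±100 for the full control effect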)
Method in brief: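 qHTS format: compounds tested as titrations against IL-1beta/TNF-alpha-activated HepG2 lysate JNK3 with biotin-GST-cJun substrate and 10 uM ATP at room temperature. Loss of anti-phospho-cJun AlphaScreen signal indicates inhibition.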

[7] = Cell Viability - N2a (AID 540); conditions: N2a mouse neuroblastoma cell viability; activity change, negative = cytotoxicity: at 92.2 µM (top of the series);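 note: plate controls were DMSO alone for no effect and tamoxifen control for full effect; nearly all actives have a fitted effect of over 45% in size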
Method in brief: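 First, 1500 N2a cells per well incubate 5 hr at 37 °C; next, compounds are added and incubated 40 hr at 37 °C; finally CellTiter-Glo is added and luminescence read after 20 min, with AC50 derived by Hill modeling.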

[8] = Cell Viability - NIH 3T3 (AID 541); conditions: NIH 3T3 cell viability, qHTS; activity change, negative = cytotoxicity: at 92.2 µM (top of the series);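 note: plate controls were DMSO alone for no effect and tamoxifen positive control for full effect; nearly all actives have a fitted effect of over 25% in size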
Method in brief: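 AC50 values reflect concentration-dependent loss of intracellular ATP in NIH 3T3 cells after 40 hr treatment in complete culture medium, quantified by luciferase-based luminescence.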

[9] = Cell Viability - HUV-EC-C (AID 542); note: % is set by controls: 0 for no effect and ±100 for the full control effect; nearly all actives have a fitted effect of over 35% in size
Method in brief: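 Decrease in cellular ATP, quantified by luciferase luminescence, reflects toxicity in normal human vascular endothelial HUV-EC-C cells given compound for 40 hr in complete culture medium. Values are AC50s from concentration-response curves.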

[10] = Cell Viability - H-4-II-E (AID 543); note: % is set by controls: 0 for no effect and ±100 for the full control effect; nearly all actives have a fitted effect of over 35% in size
Method in brief: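 Here, cytotoxicity is measured in the rat hepatoma line H-4-II-E as loss of intracellular ATP after 40 hr compound treatment, detected by luciferase luminescence.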

[11] = Cell Viability - SH-SY5Y (AID 544); conditions: SH-SY5Y neuroblastoma cell viability; viability change, negative = cytotoxic: at 92.2 µM (top of the series); note: nearly all actives have a fitted effect of over 55% in size
Method in brief: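 Cytotoxicity is scored as a concentration-dependent fall in intracellular ATP in human SH-SY5Y cells treated 40 hr in complete culture medium. Potency is expressed as AC50 from a Hill equation fit.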

[12] = Cell Viability - Renal Proximal Tubule (AID 545); conditions: renal proximal tubule cells viability, primary cells of rat origin; activity change, negative = cytotoxicity: at 91.7 µM (top of the series); note: nearly all actives have a fitted effect of over 40% in size
Method in brief: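 Rat kidney proximal tubule cells, freshly isolated; 1000 cells/well, 5 hr settle, compound 40 hr 37 °C. CellTiter-Glo 20 min RT, luminescence read. AC50 by standard Hill fit.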

[13] = Cell Viability - Mesenchymal (AID 546); conditions: mesenchymal cells viability, qHTS; activity change, negative = cytotoxicity: at 91.7 µM (top of the series);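 note: cells exposed to compound for 40 hours before reading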
Method in brief: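 Human kidney mesenchymal cells from normal renal glomeruli, 1000 cells/well, rested 5 hr at 37 °C, then treated 40 hr at 37 °C in complete medium. Cellular ATP read by CellTiter-Glo luminescence; AC50 from Hill-equation fits.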

[14] = Cellular Toxicity (caspase-3) HepG2 (AID 654);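 note: cells exposed to compound for 16 hours before reading; 0% = DMSO alone and 100% = caspase signal from 100 µM tamoxifen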
Method in brief: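 qHTS, HepG2, 1500 cells/well, complete medium; cpd 16 h 37 °C; Caspase-Glo 3/7, 20 min RT; lum. Norm: DMSO vs 100 uM tamoxifen; AC50 Hill fit.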

[15] = Cellular Toxicity (caspase-3) Jurkat (AID 655); conditions: Jurkat caspase-3 activation, luminescence; caspase-3 activation: at 92.2 µM (top of the series), DMSO = 0%, tamoxifen = 100%;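 note: cells exposed to compound for 16 h at 37 °C before reading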
Method in brief: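 Luminescent caspase-3/7 readout (aminoluciferin substrate cleavage) in human T-cell leukemia Jurkat cells after 16 hr compound exposure. Concentration-response normalized to DMSO and 100 uM tamoxifen; AC50 by standard Hill equation.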

[16] = Cellular Toxicity (caspase-3) BJ (AID 658); conditions: Potency: caspase-3 activation;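 note: 0% = DMSO basal and 100% = 10 µM staurosporine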
Method in brief: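 BJ human foreskin fibroblasts, 1000 cells/well, treated 16 hours at 37 °C in complete medium; caspase 3/7 activity by Caspase-Glo luminescence after 1 hr at room temperature. Normalized to DMSO and 10 uM staurosporine; AC50 from Hill fits.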

[17] = Cellular Toxicity (caspase-3) Mesangial (AID 660); conditions: mesangial cells, normalized: DMSO 0%, 100 µM tamoxifen 100%; at 91.7 µM (top of the series);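 note: combined caspase 3 and 7 activity read by Caspase-Glo luminescence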
Method in brief: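 Concentration-response qHTS: compound-induced rise in caspase 3/7 luminescence in human mesangial cells after 16 h, normalized to DMSO and 100 uM tamoxifen controls.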

[18] = Cellular Toxicity (caspase-3) SK-N-SH (AID 661); conditions: SK-N-SH caspase-3 activation, qHTS; caspase-3 activation: at 91.7 µM (top of the series), DMSO as zero, staurosporine as full;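 note: 0% = DMSO basal and 100% = 10 µM staurosporine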
Method in brief: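 Caspase 3/7 activation is measured as a luminescence increase from aminoluciferin released by substrate cleavage in SK-N-SH cells after 16 hr compound treatment; values are AC50 from concentration-response curves.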

[19] = Cellular Toxicity (caspase-3) H-4-II-E (AID 663); conditions: H-4-II-E rat hepatoma; Potency: caspase-3 activation; caspase-3 activation: at 92.2 µM (top of the series), scaled: DMSO 0%, 100 µM tamoxifen 100%;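 note: cells exposed to compound for 16 hr before readout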
Method in brief: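 Rat hepatoma H-4-II-E cells (1500/well) plated 5 hr, then exposed to compound titrations for 16 hr at 37 °C. Caspase-Glo 3/7 luminescence read after 20 min at RT; data normalized to DMSO and 100 uM tamoxifen, AC50 from Hill fits.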

[20] = Cellular Toxicity (caspase-3) NIH 3T3 (AID 666);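 note: 0% = DMSO basal and 100% = 100 µM tamoxifen stimulation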
Method in brief: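 Concentration-response qHTS in NIH 3T3 mouse fibroblasts scores caspase-3/7 activation as rising luminescence after 16 hr compound exposure. Signals are scaled between DMSO-only and 100 uM tamoxifen.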

[21] = Cellular Toxicity (caspase-3) Renal Proximal Tubule (AID 667);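 note: cells exposed to compound for 16 hours at 37 °C before detection; 0% = DMSO basal and 100% = 10 µM staurosporine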
Method in brief: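 Luminescent caspase 3/7 signal from peptide-aminoluciferin cleavage measures apoptosis in freshly isolated rat kidney proximal tubule cells after 16 h compound exposure. Concentration-response data are normalized to DMSO and 10 uM staurosporine, and AC50 values come from Hill equation fits.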

[22] = molecular target: Cytochrome P450 3A4 (Homo sapiens) (UniProt P08684); assay: qHTS Assay for Inhibitors and Substrates of Cytochrome P450 3A4 (AID 884); note: % is set by controls: 0 for no effect and ±100 for the full control effect; nearly all actives have a fitted effect of over 50% in size
Sequence of Cytochrome P450 3A4 (Homo sapiens) (P08684 whole entry, looked up): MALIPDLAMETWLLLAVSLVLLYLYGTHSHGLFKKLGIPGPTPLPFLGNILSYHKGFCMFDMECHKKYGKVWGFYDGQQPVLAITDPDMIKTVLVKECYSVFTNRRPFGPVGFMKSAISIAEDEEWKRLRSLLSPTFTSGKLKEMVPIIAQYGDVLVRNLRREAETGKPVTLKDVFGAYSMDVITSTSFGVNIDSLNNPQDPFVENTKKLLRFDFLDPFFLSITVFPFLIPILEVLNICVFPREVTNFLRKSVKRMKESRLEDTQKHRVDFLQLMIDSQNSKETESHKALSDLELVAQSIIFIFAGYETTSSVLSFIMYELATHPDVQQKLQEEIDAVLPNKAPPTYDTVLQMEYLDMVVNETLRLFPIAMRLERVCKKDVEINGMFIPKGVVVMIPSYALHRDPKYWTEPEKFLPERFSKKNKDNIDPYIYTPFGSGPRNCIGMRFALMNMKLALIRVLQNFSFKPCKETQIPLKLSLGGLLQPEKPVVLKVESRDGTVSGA
Method in brief: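 20 nM human CYP3A4 with 25 uM Luciferin-PPXE (at KM) in 200 mM KPO4, preincubated 10 min with compound; NADPH regeneration started a 60 min RT reaction. Luciferin detected by luminescence, normalized to 57 uM ketoconazole as full inhibition.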

[23] = Cell Viability - LYMP2-001 (AID 921);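 note: 0% = DMSO only and full inhibition = tetraoctylammonium bromide control wells; nearly all actives have a fitted effect of over 70% in size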
Method in brief: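 CellTiter-Glo luminescence (intracellular ATP) after 24 hr compound exposure at 37 C, 2500 lymphoblastoid cells/well in complete medium. AC50 fitted with standard Hill equation; tetraoctylammonium bromide positive control.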

[24] = MultiTox-Fluor Cytotoxicity Assay - LYMP1-001 - Dead Cells (AID 946);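 note: 0% = DMSO and 100% = tetraoctylammonium bromide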
Method in brief: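 AC50 from Hill fit of concentration-response; data normalized to DMSO (basal) and 15 uM tetraoctylammonium bromide (100%). LYMP1-001 lymphoblastoid cells, 2500/well, 16 hr compound at 37 C; dead-cell protease fluorescence, Ex/Em 485/520.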

[25] = MultiTox-Fluor Cytotoxicity Assay - LYMP1-001 - Live Cells (AID 947);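 note: 0% = DMSO only and full inhibition = tetraoctylammonium bromide control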
[26] = Cell Viability - LYMP1-002 - Assay at 16 hr (AID 948);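 note: 0% = DMSO alone and full effect = 92 µM tetraoctylammonium bromide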
Method in brief: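 LYMP1-002 human lymphoblastoid cells, 2500/well; 5 hr 37 C; cpd 16 hr 37 C; CellTiter-Glo 30 min RT; luminescence (ATP). Concentration-response, Hill-fit AC50. Pos ctrl tetraoctylammonium bromide.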

[27] = MultiTox-Fluor Cytotoxicity Assay - LYMP1-002 - Live Cells (AID 955); note: % is set by controls: 0 for no effect and ±100 for the full control effect
Method in brief: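 Cytotoxicity in the human lymphoblastoid line LYMP1-002 is measured as loss of live-cell protease activity after 16 h treatment in complete culture medium. AC50 is derived from Hill-equation fits of qHTS concentration-response data.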

[28] = MultiTox-Fluor Cytotoxicity Assay - LYMP1-002 - Dead Cells (AID 960);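 note: 0% = DMSO and 100% = tetraoctylammonium bromide; nearly all actives have a fitted effect of over 60% in size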
Method in brief: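 Acute cytotoxicity in a human lymphoblastoid line is scored as rising dead-cell protease signal after 16 hr exposure at 37 C, measured fluorometrically (485/520).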

[29] = MultiTox-Fluor Cytotoxicity Assay - LYMP1-003 - Dead Cells (AID 961);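 note: 0% = DMSO and 100% = tetraoctylammonium bromide; nearly all actives have a fitted effect of over 70% in size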
Method in brief: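 Human lymphoblastoid LYMP1-003 cells (2500/well) were treated with compounds for 16 hr at 37 C in complete medium. Dead-cell protease release was read by bis-AAF-R110 fluorescence (Ex/Em 485/520). AC50 came from Hill fits, normalized to DMSO and 15 uM tetraoctylammonium bromide.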

[30] = MultiTox-Fluor Cytotoxicity Assay - LYMP1-003 - Live Cells (AID 962);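 note: 0% = DMSO only and full loss = 92 µM tetraoctylammonium bromide; cytotoxic hits lower the live-cell protease signal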
Method in brief: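 Cells plated at 2500 per well and incubated 5 hr; compounds added and incubated 16 hr at 37 C; MultiTox-Fluor reagent added for 60 min at room temperature; fluorescence of liberated AFC measured at 405/510 nm.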

[31] = Cell Viability - LYMP1-003 - Assay at 24 hr (AID 963);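 note: plate controls were DMSO only for no effect and tetraoctylammonium bromide positive control for full effect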
Method in brief: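 Acute toxicity in LYMP1-003 lymphoblastoid cells: 24 hr compound treatment at 37 C, ATP measured with CellTiter-Glo after 30 min at room temperature. AC50 derived by fitting the Hill equation to qHTS titrations.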

[32] = Cell Viability - LYMP1-003 - Assay at 40 hr (AID 964); note: % is set by controls: 0 for no effect and ±100 for the full control effect; nearly all actives have a fitted effect of over 60% in size
Method in brief: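 This qHTS cytotoxicity screen treats human lymphoblastoid cells (LYMP1-003) with compounds for 40 hr and quantifies cellular ATP via luciferase luminescence.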

[33] = Cell Viability - LYMP2-003 (AID 965);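 note: cells exposed to compounds for 24 h before reading; 0% = DMSO only and full effect = 92 µM tetraoctylammonium bromide; nearly all actives have a fitted effect of over 50% in size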
Method in brief: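 CellTiter-Glo luminescence (cellular ATP) after 24 h compound exposure at 37 C in complete medium; 2500 cells/well, 5 h settling beforehand. Concentration-response fitted to standard Hill equation for AC50. Tetraoctylammonium bromide served as positive control.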

[34] = Cell Viability - LYMP2-004 (AID 966);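 note: plate controls were DMSO only for no effect and tetraoctylammonium bromide control for full effect; nearly all actives have a fitted effect of over 65% in size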
Method in brief: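 Acute toxicity is scored as a concentration-dependent drop in intracellular ATP, quantified by luciferase luminescence, in human lymphoblastoid cells exposed to compound for 24 hr. AC50 derives from Hill-equation modelling.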

[35] = Cell Viability - LYMP2-005 (AID 967);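 note: plate controls were DMSO only for no effect and 92 µM tetraoctylammonium bromide control for full effect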
Method in brief: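 Steps: seed 2500 LYMP2-005 cells/well, incubate 5 h at 37 C, add compound, incubate 24 h at 37 C, add CellTiter-Glo, wait 30 min at RT, read luminescence. Concentration-response data fitted to Hill equation for AC50.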

[36] = Cell Viability - LYMP2-009 (AID 968);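 note: 0% = DMSO alone and the full-kill end = tetraoctylammonium bromide at 92 µM; nearly all actives have a fitted effect of over 55% in size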
[37] = Cell Viability - LYMP2-011 (AID 969);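 note: 0% = DMSO only and full inhibition = 92 µM tetraoctylammonium bromide; nearly all actives have a fitted effect of over 60% in size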
Method in brief: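 Acute toxicity is scored as a concentration-dependent drop in intracellular ATP of a human lymphoblastoid line after 24 hr treatment. Values are AC50s modeled with the Hill equation.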

[38] = Cell Viability - LYMP2-013 (AID 970)
Method in brief: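 Acute toxicity was measured in human lymphoblastoid cells (2500/well) exposed to compound titrations for 24 hr, with ATP luminescence (CellTiter-Glo) as read-out and AC50 fitted by Hill equation.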

[39] = Cell Viability - LYMP2-015 (AID 971)
Method in brief: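 Acute toxicity was scored as a concentration-dependent drop in intracellular ATP in lymphoblastoid cells after 24 hr compound exposure in complete medium. Detection used CellTiter-Glo luciferase luminescence.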

[40] = Cell Viability - LYMP2-017 (AID 972)
Method in brief: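 Steps: plate 2500 lymphoblastoid cells per well; incubate 5 hr at 37 C; add compound across a concentration series and incubate 24 hr at 37 C; add CellTiter-Glo and read luminescence after 30 min at room temperature; fit Hill curves for AC50.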

[41] = Cell Viability - LYMP2-019 (AID 973)
Method in brief: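 Cells plated at 2500/well and allowed 5 hr at 37 C before compound addition. After 24 hr incubation, CellTiter-Glo reagent was added, plates sat 30 min at room temperature, and luminescence was recorded.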

CCCCCC/C(C=O)=C\c1ccccc1
inactive: Potency [1] > 92 µM | Potency [2] > 92 µM | Potency [3] > 92 µM | Potency [4] > 92 µM | Potency [5] > 92 µM | Potency [6] | Potency [7] | Potency [8] | Potency [9] | Potency [10] | Potency [11] | Potency [12] | Potency [13] | Potency [14] | Potency [15] | Potency [16] | caspase-3 activation [17] 1.26% | caspase-3 activation [18] -0.582% | caspase-3 activation [19] 0.146% | Potency [20] | outcome [21] | Potency [22] | Potency [23] | Potency [24] | Potency [25] | Potency [26] | Potency [27] | Potency [28] | Potency [29] | Potency [30] | Potency [31] | Potency [32] | Potency [33] | Potency [34] | Potency [35] | Potency [36] | Potency [37] | Potency [38] | Potency [39] | Potency [40] | Potency [41]
